From PubChem
In the library only some 27% were active in any assay of this set; here they are far more common.
CYP2C19 activ – increases human CYP2C19 enzyme activity | P33261 | recombinant CYP2C19, luciferin-H EGE luminescence; hits give high values; 0 = fully inhibited enzyme, 1 = untreated enzyme | activation factor at 5 µM | 96,000 tested, under 10 active | AID 1025;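 active = activation factor of at least 2 at 5 µM in the primary screen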;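 note: 0 = wells with 2.5 mM tranylcypromine and 1 = vehicle-only wells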
CYP2C9 inh – human CYP2C9 inhibition; P11712; CYP2C9 Supersomes, luciferin-H conversion, luminescence; inhibition, % at 5 µM; 96,000 compounds, 20% hits; AID 777;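 active = blocking of liver enzyme CYP2C9 beyond about 50% at 5 µM, limit read from the data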
Target sequence (P11712 whole entry, looked up): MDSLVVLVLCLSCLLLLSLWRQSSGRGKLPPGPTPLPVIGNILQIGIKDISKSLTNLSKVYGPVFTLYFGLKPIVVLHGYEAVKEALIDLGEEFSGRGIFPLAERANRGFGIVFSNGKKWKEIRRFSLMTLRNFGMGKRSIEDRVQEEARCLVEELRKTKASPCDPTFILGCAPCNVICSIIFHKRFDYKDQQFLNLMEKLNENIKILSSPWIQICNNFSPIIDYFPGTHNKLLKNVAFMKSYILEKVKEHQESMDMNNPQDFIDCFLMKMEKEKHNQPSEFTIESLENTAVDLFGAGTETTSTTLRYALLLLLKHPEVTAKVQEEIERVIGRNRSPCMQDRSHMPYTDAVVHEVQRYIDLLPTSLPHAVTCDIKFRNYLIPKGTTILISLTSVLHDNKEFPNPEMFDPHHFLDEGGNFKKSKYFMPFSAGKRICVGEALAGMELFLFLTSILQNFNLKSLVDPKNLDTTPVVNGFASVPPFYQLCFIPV
sEH inh – blocks human soluble epoxide hydrolase activity; recombinant human sEH enzymatic activity assay; inhibition, % at 2 µM; 91,000 compounds, 0.34% hits; AID 707; in the data active = inhibition above about 80%
sEH activator – soluble epoxide hydrolase (human) activation | P34913 | purified human sEH enzymatic activity, activator screen | activation, % at 2 µM | 91,000 compounds, 0.04% hits; in the data active = activation above about 37%
CYP2C9 activ – increases human cytochrome P450 2C9 activity. activation factor at 5 µM. recombinant CYP2C9, luciferin-H conversion, luminescence; hits give high values; factor 1 = untreated enzyme, 0 = blocked. P11712. 96,000 compounds, 1.4% hits;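 active = activation factor of 2 or more for CYP2C9 at a 5 µM dose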;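 note: 0 = sulfaphenazole-blocked wells and 1 = vehicle-only wells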
CYP2C19 inhib – inhibitors of human CYP2C19 | P33261 | inhibition, % at 5 µM | CYP2C19 Supersomes, luciferin-H EGE luminescence, 30 min | 96,000 compounds, 21% hits;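 active = CYP2C19 inhibition above a set limit at 5 µM in the primary screen, cut at about 50% in these data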;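 note: plate controls were negative control wells for no effect and 2.5 mM tranylcypromine positive control for full effect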
Numbers without * were called inactive; x = not tested or not shown.

SMILES | CYP2C19 activ | CYP2C9 inh | sEH inh | sEH activator | CYP2C9 activ | CYP2C19 inhib
CCOC(=O)c1oc2ccc(S(=O)(=O)n3nc(-c4ccc(OC)cc4)cc3N)cc2c1C | 1 | 100.0* | x | x | 0 | 1.9
C=CCn1c(NCc2ccc(N(C)C)cc2)nc2ccccc21 | 0 | 14.6 | -8.1 | 8.5 | 0.9 | 96.2*
COc1ccc(N2CCN(C(=O)CSc3nnc(Cn4nnc5ccccc54)n3C)CC2)cc1 | 0.8 | 33.9 | 15.1 | -15.5 | 0.7 | 15.4
CCOc1cc(/C=N/O)cc(Cl)c1OC | 0.9 | -7.8 | 14.3 | -14.6 | 1.1 | 6.4
CNS(=O)(=O)c1cccc(C(=O)OCC(=O)c2cc(C)n(-c3ccc4c(c3)OCO4)c2C)c1 | 0.4 | 67.6* | 4.3 | -4.6 | 0.3 | 61.8*
Cc1cc(C)nc(SCC(=O)N/N=C/c2cccn2-c2ccc(O)cc2)n1 | 0.8 | 54.7* | 0.3 | -0.3 | 0.5 | 17.4
Fc1cc2ncn(Cc3ccccc3)c2cc1F | 0.5 | 26.5 | -6.9 | 8.6 | 0.7 | 45.1
CC1CCN(S(=O)(=O)c2ccc3c(c2)c(=O)c(C(=O)N2CCCCC2)cn3C)CC1 | 1 | 0.8 | 4.6 | -5.3 | 1 | 0.1
CSc1nnc(Cc2sc(-c3ccccc3)nc2-c2ccccc2)o1 | 0.1 | 99.7* | -15.9 | 16.1 | 0 | 88.9*
O=C(Cc1ccccc1)Nc1ccc(-c2nnc(-c3ccco3)o2)cc1 | x | x | 8.0 | -9.8 | x | x
O=C(C1CC1)N(Cc1ccco1)c1nc(-c2ccccc2)cs1 | 0.8 | 34.0 | 12.6 | -10.8 | 0.7 | 21.7
COc1cc2cc(CN(Cc3nnnn3Cc3ccccc3)CC3CCCO3)c(=O)[nH]c2cc1OC (centres undefined) | 0 | 68.1* | -6.4 | 7.2 | 0.3 | 98.0*
C=CCOn1c(=O)c(=O)n(OCc2ccccc2)c2ccccc21 | 0 | -4.4 | 9.1 | -7.9 | 1 | 96.6*
O=c1c2cccc3c(N4CCOCC4)ccc(c32)c2nc3ccccc3n12 | 0.9 | 18.0 | x | x | 0.8 | 14.6
COc1ccc(N2CCN(CC(O)c3c[nH]c4ccc(OC)cc34)CC2C)cc1 (centres undefined) | 0.8 | 27.8 | -4.1 | 3.8 | 0.7 | 22.5
CN(c1ccc(C(=O)Nc2nccs2)cc1)S(=O)(=O)c1ccccc1 | 0.3 | 51.2* | 13.0 | -10.4 | 0.5 | 72.7*
CC(C)C(C(=O)Nc1ccc2c(c1)OCCO2)N1C(=O)c2ccccc2C1=O (centres undefined) | 0.8 | 49.3 | 2.9 | -1.5 | 0.5 | 22.5
COc1ccc(N(CC(=O)Nc2cc(C)ccc2OC)S(=O)(=O)c2c(C)noc2C)cc1 | 0.4 | 66.9* | x | x | 0.3 | 64.5*
CC(C)(C)c1cc(NCCCn2ccnc2)n2ncc(-c3ccc(Cl)cc3)c2n1 | 0.9 | 65.8* | -7.7 | 10.8 | 0.3 | 7.8
Cc1cc(N2CCN(c3ccccc3)CC2)n2c(n1)nc1ccccc12 | 0.5 | 67.1* | -6.6 | 5.4 | 0.3 | 49.8
S=c1[nH]nc(Cc2ccccc2)n1Cc1ccco1 | 0.3 | 39.2 | 6.1 | -6.5 | 0.6 | 71.3*
CN1CCN(C(=O)c2cc3nc(-c4ccccc4)cc(-c4ccccc4)n3n2)CC1 | 0.6 | 41.5 | -1.5 | -2.8 | 0.6 | 40.7
CN(Cc1ccccc1)C(=O)Cn1cccc1C(=O)c1ccccc1 | 0.3 | 29.7 | 9.2 | -7.3 | 0.7 | 69.8*
COc1ccc(NC(=O)CSc2ncc(-c3ccc(F)cc3)n2Cc2ccco2)cc1 | x | x | -6.0 | 6.6 | x | x
COc1cc(-c2c(C#N)c(N)nc(SCc3ccncc3)c2C#N)cc(OC)c1OC | 0 | 100.4* | x | x | 0 | 100.0*
SMILES | CYP2C19 activ | CYP2C9 inh | sEH inh | sEH activator | CYP2C9 activ | CYP2C19 inhib
O=C(CCCN1C(=O)c2cccnc2C1=O)N1CC(=O)N(CCc2ccccc2)C(=O)C1 | 0.8 | 12.9 | -3.6 | 2.3 | 0.9 | 24.1
CCOC(=O)N1CCN(c2nc(-c3cccc(OC)c3)cc(C(F)(F)F)n2)CC1 | 0.8 | 47.4 | -4.6 | 4.2 | 0.5 | 21.1
COc1ccc(C(=O)N2CCN(c3c(C)cccc3C)CC2)cc1OC | 0.6 | 21.1 | -3.9 | 2.3 | 0.8 | 39.3
CC(C)(C)NC(=O)Cn1c(SCC(N)=O)nc2ccccc21 | 1.2 | -15.8 | -16.7 | 18.8 | 1.2 | -18.2
COc1ccc(OC)c(C(=O)CSc2nnc(-c3ccc(OC)c(OC)c3)o2)c1 | 1.1 | -25.6 | 1.7 | -2.9 | 1.3 | -8.5
CCOc1ccc2c(c1)c1nnc(SCC3CCCO3)nc1n2C (centres undefined) | 0.5 | 47.5 | 2.3 | -4.7 | 0.5 | 47.1
C=C(C)CC1Nc2ccccc2NC1CC(=C)C (centres undefined) | 0.8 | -9.3 | 10.7 | -5.7 | 1.1 | 16.3
CC(c1nnc(Sc2nnnn2-c2ccccc2)n1-c1ccc(F)cc1)N(C)C (centres undefined) | 0.9 | 38.9 | -2.7 | 2.3 | 0.6 | 10.4
Cc1ccc(-c2nn(CCC#N)cc2C=C(C#N)C#N)cc1 | 0.9 | -13.6 | -1.6 | 1.2 | 1.1 | 9.1
CSc1nc2nc(C(F)(F)F)cc(-c3ccccc3)n2n1 | 0.7 | 61.6* | -12.7 | 10.7 | 0.4 | 27.4
Cc1ccc(-n2nc(-c3cccs3)cc2C(=O)NCC2CCCO2)c(C)c1 (centres undefined) | 0.4 | 89.8* | 19.6 | -16.5 | 0.1 | 64.8*
CCCS(=O)(=O)N1CCC(C(=O)NCCc2ccc(C)cc2)CC1 | 1 | 5.9 | x | x | 0.9 | 2.4
C=CCCCCCCCCC(=O)NNC1=CC(=O)CC(C)(C)C1 | 0.7 | 51.0* | 22.3 | -19.6 | 0.5 | 27.9
CSc1nc2c(c(C(F)(F)F)n1)CC(C)CC2 (centres undefined) | 1 | -6.5 | -8.5 | 12.3 | 1.1 | -0.7
CCc1ccc(CCC(=O)Nc2nnc(CC)s2)o1 | 0.8 | 3.8 | x | x | 1 | 15.4
CCCC(=O)Nc1nnc(COC)s1 | 1 | 17.8 | 7.4 | -7.9 | 0.8 | -3.9
CN(C)c1ccc(C2C3C(=O)NC(=O)C3ON2c2ccc(Cl)cc2)cc1 (centres undefined) | 0.5 | 37.1 | -12.2 | 10.8 | 0.6 | 50.7*
COc1ccc(-c2cc(C(=O)OCC(=O)N3CCCC3)c3ccccc3n2)cc1 | 0.5 | 77.8* | -5.4 | 7.6 | 0.2 | 50.1*
Cc1ccc(C(=O)N2CCN3C(=O)c4ccccc4C23c2ccc(Cl)cc2)cc1 (centres undefined) | 0.1 | 38.5 | 1.5 | -0.1 | 0.6 | 86.0*
Cc1cc2ccccc2c(=O)n1CC(=O)N(C)c1ccc(F)cc1 | 0.4 | 33.5 | 0.4 | 2.8 | 0.7 | 60.3*
CC(C)Cn1c(SCC(=O)c2ccc(Cl)s2)nnc1-c1ccco1 | 0.3 | 72.0* | 4.5 | -5.0 | 0.3 | 66.8*
O=C(C1CCN(C2CC(=O)N(Cc3ccccc3)C2=O)CC1)N1CCCCCC1 (centres undefined) | 1 | 0.1 | -2.9 | 5.4 | 1 | -4.7
CN(C)Cc1nc2ccccc2c(=O)n1Cc1nc(C(C)(C)C)cs1 | 0.2 | 93.0* | 3.8 | -3.6 | 0.1 | 82.0*
CCOCCCNC(=O)C1CCCN1S(=O)(=O)c1ccc(Cl)cc1 (centres undefined) | 1 | -32.1 | -7.4 | 6.0 | 1.3 | -2.9
